# Screening data as filed in PubChem BioAssay.
# In the library only some 1.3% were active in any assay of this set; here they are far more common.
# NCOA1 inh = human NCOA1 inhibition. HEK293 GAL4-SRC1 luciferase reporter, luminescence. inhibition, % at 3.6 µM. AID 588354. hit rate 0.12% among 360,000. Q15788;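 active = inhibition above the campaign mean plus 3 SD, with each screening campaign given its own cutoff, cut at about 60% in these data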;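 also: 0% = DMSO treated cells and 100% = gossypol at 36 µM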
# NR2F2 inh = NR2F2 (human) inhibition, primary screen; inhibition, % at 8.6 µM; HEK293T NGFI-A luciferase reporter, luminescence; hit rate 0.7% among 370,000;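 active = inhibition above a per-plate cutoff, mean inhibition of test wells between control levels plus 3 SD, cut at about 38% in these data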;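 also: cells cotransfected with COUP-TFII expression vector driving the NGFI-A reporter; 0% = median of COUP-TF2 test wells and 100% = reporter-only cells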
# NCOA3 inh = inhibitors of human steroid receptor coactivator 3 (SRC3) | inhibition, % at 3.6 µM | Q9Y6Q9 | hit rate 0.17% among 360,000 | HEK293 GAL4-SRC3 luciferase reporter, luminescence | AID 588352;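 active = inhibition above a per-campaign cutoff, the mean of all compounds plus 3 SD, cut at about 60% in these data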;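 also: 0% = DMSO-treated cells and 100% = gossypol-treated cells at 36 µM; higher means less SRC3-driven luciferase light from the GAL4 reporter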
# Gli-Sufu antag = Gli-Sufu pathway antagonism; hit rate 0.74% among 340,000; Sufu-KO-LIGHT fibroblasts, Gli luciferase reporter luminescence; inhibition, % at 5 µM;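 active = inhibition above about 55%, limit read from the data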;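 also: 0% = DMSO-treated cells and 100% = wells with medium but no cells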
# LRH-1 inv ag = inverse agonists of human LRH-1 (NR5A2); inhibition, % at 3.6 µM; O00482; HEK293T StAR-luciferase reporter, LRH-1 transfected, 24 h; hit rate 0.13% among 360,000; AID 602396;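 active = inhibition above the mean inhibition of all tested compounds plus 3 SD, cut at about 73% in these data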;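 also: 0% = DMSO wells and 100% = reporter-only cells lacking LRH-1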
# NCOA2 inhibitor = inhibits human steroid receptor coactivator 2; Q15596; HEK293 GAL4-SRC2 luciferase reporter, luminescence; inhibition, % at 9 µM; hit rate 0.17% among 370,000;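 active = inhibition above the mean inhibition of all tested compounds plus 3 SD, set per campaign, cut at about 52% in these data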;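 also: 0% = DMSO treated cells and 100% = cells given Gossypol at 36 µM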
# Gal4-VP16 ctr = counter-screen for COUP-TFII antagonists: inhibitors of VP16; shares compounds with NR2F2 inh; HEK293 Gal4-VP16 luciferase reporter, luminescence; inhibition, % at 8.5 µM; hit rate 25% among 2,500; AID 687007; in the data active = inhibition above about 13%
# COUP-TFII conf = COUP-TFII (NR2F2) inhibition, confirmation assay | shares compounds with NR2F2 inh | HEK293 NGFI-A luciferase reporter, luminescence | inhibition, % at 8.5 µM | hit rate 45% among 2,500 | AID 687008;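 active = mean inhibition over three repeats above a set limit taken from the earlier primary screen, cut at about 38% in these data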;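 also: 100% = cells given the luciferase reporter alone without the COUP-TF2 vector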
# The depositor's hits bear a star; / = no result given.
SMILES,NCOA1 inh,NR2F2 inh,NCOA3 inh,Gli-Sufu antag,LRH-1 inv ag,NCOA2 inhibitor,Gal4-VP16 ctr,COUP-TFII conf
N#C/C(=N/Nc1ccc(OC(F)(F)F)cc1)C(N)=S,-2,38*,32,61*,-15,21,-121,-54
Cc1ccc(-n2c(C)c([N+](=O)[O-])c3ccc(O)c(CN(C)C)c32)cc1,49,43*,42,-8,-10,36,14*,21
Cc1[nH]c2ccccc2c1/C=N/Nc1nncn1N,-33,92*,-34,-6,-21,17,-70,-35
O=C(CC1CCCC1)N1CC[C@H]2[C@H](CCCN2Cc2ccccc2)C1,/,-8,/,/,/,5,/,/
O=C(CCc1nnc(-c2ccc(-c3ccccc3)cc2)o1)NCCc1ccccn1,-29,43*,-9,-16,-21,59*,-15,23
CCN(CC)C(=O)CC[C@H]1CC[C@]2(CCCN(S(=O)(=O)C3CCCCC3)C2)O1,/,-2,/,/,/,19,/,/
O=S(=O)(NC1CCCC1)c1ccc(S(=O)(=O)N2CCc3ccccc32)cc1,7,40*,3,47,22,10,-4,10
O=C(Nc1nc(-c2ccc(S(=O)(=O)N3CCCCCC3)cc2)cs1)c1ccccc1,26,54*,29,25,11,16,4,34
O=C(CCNC(=O)C1CCN(S(=O)(=O)c2ccc(F)cc2)CC1)NCc1ccc(F)cc1,0,9,13,-21,-3,-11,/,/
COC(=O)[C@]12C[C@H](CC(=O)N3CCOCC3)C(=O)N(Cc3ccccc3)C1=C[C@H](C1CCCC1)O[C@@H]2C,/,-57,/,/,/,-2,/,/
CNC(=O)COC(=O)COc1ccc2c(C)cc(=O)oc2c1,5,-3,0,-7,6,2,/,/
NCCc1nnc(SCc2c(Cl)cccc2Cl)o1,-5,4,17,2,-12,-26,/,/
CCOc1ccc(/C=C2\SC(=S)N(CCCC(=O)NCCCN3CCOCC3)C2=O)cc1,33,69*,33,18,31,84*,27*,25
NC(=O)c1sc2nc3c(c(-c4cccs4)c2c1N)CCCCC3,69*,43*,67*,-18,14,46,14*,32
Cc1cc(C)nc(OC(C(=O)O)C(OCc2ccccc2)(c2ccccc2)c2ccccc2)n1 (stereo not drawn),7,-9,5,5,-2,-6,/,/
COc1cc(CCC(=O)OCC(=O)Nc2sccc2C(N)=O)cc(OC)c1OC,6,39*,-20,-2,0,8,-4,21
COc1ccc(C(=O)OCCN2CCN(C3CN(Cc4cn(Cc5ccccc5C(F)(F)F)nn4)S(=O)(=O)C3)CC2)cc1OC (stereo not drawn),/,48*,/,/,/,14,0,17
O=C(Nc1ccc(F)cc1)Nc1cc(OCC(F)(F)F)cc(OCC(F)(F)F)c1,-12,76*,61,21,48,7,17*,79*
CC(C)CCn1cnc2c(sc3nc4c(cc32)CSC(C)(C)C4)c1=O,3,55*,-8,-15,24,38,-57,24
O=S1(=O)CC(N2CCN(Cc3ccccc3F)CC2)CN1Cc1cn(Cc2ccc(C(F)(F)F)cc2)nn1 (stereo not drawn),/,60*,/,/,16,16,-6,14
COc1cccc(-c2ncn(CCc3ccccc3OC)c2C(C)C)c1,/,34,/,/,-17,20,/,/
O=C(c1cc2nc(C3CC3)cc(C(F)(F)F)n2n1)N1CCCC1,-27,-3,-9,0,-18,-5,/,/
CC(C)C[C@@H]1COc2cccc(N3CCCCC3)c2S(=O)(=O)N1,/,9,/,/,/,0,/,/
CSc1ccc(C=NNC(=O)c2cc(-c3ccc(Cl)cc3)n[nH]2)cc1,/,-10,/,/,/,24,/,/
CC(C)(C)c1ccc(C(=O)NC(=S)Nc2nc3c(s2)CCCC3)cc1,34,49*,38,30,11,45,-24,37
SMILES,NCOA1 inh,NR2F2 inh,NCOA3 inh,Gli-Sufu antag,LRH-1 inv ag,NCOA2 inhibitor,Gal4-VP16 ctr,COUP-TFII conf
Cc1ccccc1C(=O)N1CCN(c2ccc(NC(=S)NC(=O)c3ccco3)cc2)CC1,-8,46*,24,14,23,23,-8,18
CCOC(=O)C(C)/C(C)=N\Nc1ccc([N+](=O)[O-])cc1[N+](=O)[O-] (stereo not drawn),-41,17,3,41,-4,18,/,/
CN1Cc2sc(NC(=S)NC(=O)c3ccccc3)c(C#N)c2CC1(C)C,/,40*,/,60*,/,43,7,69*
NC(=O)[C@H]1CC2(CC(c3cccc(NC(=O)COc4ccc(Cl)cc4)c3)=NO2)CN1C(=O)Cc1ccc([N+](=O)[O-])cc1 (stereo partly drawn),28,74*,27,40,42,11,-6,66*
COc1ccc(NC(=O)c2ccc(CN3CCN(c4ccccc4)CC3)cc2)cc1,-10,48*,-26,13,-1,-10,0,13
CCc1c(C)nc2ccc(Br)cc2c1SCCC#N,65*,38*,64*,6,-4,51,12,24
O=C(Nc1nc2c(s1)CCCC2)c1ccc(S(=O)(=O)N2CCCc3ccccc32)cc1,3,50*,22,2,14,15,-8,31
CCN1/C(=C/c2cccc[n+]2C)Sc2ccc(OC)cc21,24,77*,30,77*,38,22,-4,46*
N#Cc1ccccc1N1CCN(C(=O)C2CCN(c3ncnc4c3sc3cccc(F)c34)CC2)CC1,/,58*,/,/,/,13,-8,28
Cc1cc(C(=O)NC2CCCc3c2cnn3-c2ccc(C)c(C)c2)no1 (stereo not drawn),10,17,-16,17,2,3,/,/
Cc1sc(NC(=O)CN2CCOCC2)nc1-c1ccc2c(c1)CCN2S(=O)(=O)c1ccccc1,19,65*,19,45,18,-6,9,56*
COCCNC(=O)CCc1nnc(Cc2ccc(-c3ccccc3)cc2)o1,-1,-10,14,9,-9,8,/,/
Cc1nc2nc(-c3ccc(Cl)cc3)cn2nc1C,-103,-20,-65,-103,-146,-99,/,/
O=C(N/N=C\c1c(O)ccc2ccccc12)c1ccc(O)cc1,20,11,20,17,7,5,/,/
